Laboratory results published in PMC11006913.
Changes are numbered by the printed parent chain.

Tests used:
Assay in all cases: PBM; 200 nM protein, PBS
Details in all cases: dsDNA, one strand shown
[1] = biological target: HOXC10 (Homo sapiens, UniProt Q9NYD6 254-340)
[2] = biological target: HOXC10 (Homo sapiens, UniProt Q9NYD6 254-340, K271E)
[3] = biological target: VAX1 (Homo sapiens, UniProt Q5SQQ9 86-172)
[4] = biological target: VAX1 (Homo sapiens, UniProt Q5SQQ9 86-172, T142I)
[5] = biological target: VAX1 (Homo sapiens, UniProt Q5SQQ9 86-172, K157R)
[6] = biological target: ALX4 (Homo sapiens, UniProt Q9H161 200-286)
[7] = biological target: ALX3 (Homo sapiens, UniProt O95076 139-225, N203S)
[8] = biological target: T1, PAX4 (Homo sapiens, UniProt O43316 9-242, R200K)
T1 sequence: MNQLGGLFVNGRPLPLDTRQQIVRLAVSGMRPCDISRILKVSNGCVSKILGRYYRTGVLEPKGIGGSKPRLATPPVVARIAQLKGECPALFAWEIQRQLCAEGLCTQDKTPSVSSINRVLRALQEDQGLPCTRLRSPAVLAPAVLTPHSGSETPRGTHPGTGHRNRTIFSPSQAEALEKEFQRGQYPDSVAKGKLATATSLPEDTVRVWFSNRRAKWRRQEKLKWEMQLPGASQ

[9] = biological target: T2, PAX4 (Homo sapiens, UniProt O43316 9-242)
T2 sequence: T1 sequence with K192R

[10] = biological target: ALX4 (Homo sapiens, UniProt Q9H161 200-286, Q225E)
[11] = biological target: ALX1 (Homo sapiens, UniProt Q15699 118-204, L144V)
[12] = biological target: ALX3 (Homo sapiens, UniProt O95076 139-225, N203Q)
[13] = biological target: T3, PAX4 (Homo sapiens, UniProt O43316 9-242, R200Q)
T3 sequence: T1 sequence with K192Q

[14] = biological target: ALX1 (Homo sapiens, UniProt Q15699 118-204, L144R)
[15] = biological target: T4, PAX4 (Homo sapiens, UniProt O43316 9-242, F177V)
T4 sequence: T1 sequence with F169V, K192R

[16] = biological target: ALX3 (Homo sapiens, UniProt O95076 139-225)
[17] = biological target: T5, PAX4 (Homo sapiens, UniProt O43316 9-242, F177Y)
T5 sequence: T1 sequence with F169Y, K192R

[18] = biological target: ALX3 (Homo sapiens, UniProt O95076 139-225, L168Q)
[19] = biological target: ALX3 (Homo sapiens, UniProt O95076 139-225, L168V)
[20] = biological target: T6, PAX4 (Homo sapiens, UniProt O43316 9-242, R227W)
T6 sequence: T1 sequence with K192R, R219W

Chain of HOXC10 (Homo sapiens, UniProt Q9NYD6 254-340, K271E) (Q9NYD6 254-340 K271E): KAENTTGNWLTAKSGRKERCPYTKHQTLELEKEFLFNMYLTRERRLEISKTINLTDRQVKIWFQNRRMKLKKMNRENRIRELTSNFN
Chain of ALX4 (Homo sapiens, UniProt Q9H161 200-286) (Q9H161 200-286): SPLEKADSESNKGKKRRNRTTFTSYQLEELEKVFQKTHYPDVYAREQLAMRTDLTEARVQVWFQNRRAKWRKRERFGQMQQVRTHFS
Chain of HOXC10 (Homo sapiens, UniProt Q9NYD6 254-340) (Q9NYD6 254-340): as the sequence (Q9NYD6 254-340 K271E) above, with E18K counted along it
Chain of ALX3 (Homo sapiens, UniProt O95076 139-225, N203S) (O95076 139-225 N203S): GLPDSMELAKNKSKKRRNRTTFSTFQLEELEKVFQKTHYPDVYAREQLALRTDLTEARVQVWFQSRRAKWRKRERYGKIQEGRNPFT
Chain of ALX3 (Homo sapiens, UniProt O95076 139-225, N203Q) (O95076 139-225 N203Q): as the sequence (O95076 139-225 N203S) above, with S65Q counted along it
Chain of ALX3 (Homo sapiens, UniProt O95076 139-225, L168V) (O95076 139-225 L168V): as the sequence (O95076 139-225 N203S) above, with L30V, S65N counted along it
Chain of VAX1 (Homo sapiens, UniProt Q5SQQ9 86-172) (Q5SQQ9 86-172): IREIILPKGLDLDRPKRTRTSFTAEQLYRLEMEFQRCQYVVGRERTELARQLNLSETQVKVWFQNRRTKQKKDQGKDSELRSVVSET
Chain of ALX3 (Homo sapiens, UniProt O95076 139-225) (O95076 139-225): as the sequence (O95076 139-225 N203S) above, with S65N counted along it
Chain of ALX4 (Homo sapiens, UniProt Q9H161 200-286, Q225E) (Q9H161 200-286 Q225E): as the sequence (Q9H161 200-286) above, with Q26E counted along it
Chain of ALX1 (Homo sapiens, UniProt Q15699 118-204, L144R) (Q15699 118-204 L144R): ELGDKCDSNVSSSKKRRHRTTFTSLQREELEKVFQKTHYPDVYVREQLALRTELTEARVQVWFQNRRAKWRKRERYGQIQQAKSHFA
Chain of ALX3 (Homo sapiens, UniProt O95076 139-225, L168Q) (O95076 139-225 L168Q): as the sequence (O95076 139-225 N203S) above, with L30Q, S65N counted along it
Chain of VAX1 (Homo sapiens, UniProt Q5SQQ9 86-172, K157R) (Q5SQQ9 86-172 K157R): as the sequence (Q5SQQ9 86-172) above, with K72R counted along it
Chain of VAX1 (Homo sapiens, UniProt Q5SQQ9 86-172, T142I) (Q5SQQ9 86-172 T142I): as the sequence (Q5SQQ9 86-172) above, with T57I counted along it
Chain of ALX1 (Homo sapiens, UniProt Q15699 118-204, L144V) (Q15699 118-204 L144V): as the sequence (Q15699 118-204 L144R) above, with R27V counted along it

CCGGGGAA
binding signal [1]: 9.93 upbm affinity estimate (log intensity, higher = more binding, comparable within an allelic series) | binding signal [2]: 9.99 upbm affinity estimate (log intensity, higher = more binding, comparable within an allelic series) | binding signal [3]: 7.17 upbm affinity estimate (log intensity, higher = more binding, comparable within an allelic series) | binding signal [4]: 7.19 upbm affinity estimate (log intensity, higher = more binding, comparable within an allelic series) | binding signal [5]: 7.27 upbm affinity estimate (log intensity, higher = more binding, comparable within an allelic series)

AATCTCCA
binding signal [6]: 9.73 upbm affinity estimate (log intensity, higher = more binding, comparable within an allelic series)

ATATCAGG
binding signal [1]: 10.6 upbm affinity estimate (log intensity, higher = more binding, comparable within an allelic series) | binding signal [2]: 10.7 upbm affinity estimate (log intensity, higher = more binding, comparable within an allelic series)

ATAACAAG
binding signal [6]: 10.9 upbm affinity estimate (log intensity, higher = more binding, comparable within an allelic series)

AATACTTA
binding signal [6]: 10.5 upbm affinity estimate (log intensity, higher = more binding, comparable within an allelic series)

CCACTAAC
binding signal [6]: 10 upbm affinity estimate (log intensity, higher = more binding, comparable within an allelic series)

AATGGCCT
binding signal [6]: 10.3 upbm affinity estimate (log intensity, higher = more binding, comparable within an allelic series)

CGGATAAC
binding signal [6]: 9.46 upbm affinity estimate (log intensity, higher = more binding, comparable within an allelic series)

AAATTCGA
binding signal [6]: 10.7 upbm affinity estimate (log intensity, higher = more binding, comparable within an allelic series)

CGCCAGCG
binding signal [1]: 10 upbm affinity estimate (log intensity, higher = more binding, comparable within an allelic series) | binding signal [2]: 9.94 upbm affinity estimate (log intensity, higher = more binding, comparable within an allelic series)

CCCATAAC
binding signal [6]: 9.61 upbm affinity estimate (log intensity, higher = more binding, comparable within an allelic series)

AAGTTTAC
binding signal [6]: 9.93 upbm affinity estimate (log intensity, higher = more binding, comparable within an allelic series)

TTAAATAA
binding signal [1]: 11.4 upbm affinity estimate (log intensity, higher = more binding, comparable within an allelic series) | binding signal [2]: 11.1 upbm affinity estimate (log intensity, higher = more binding, comparable within an allelic series) | binding signal [7]: 8.72 upbm affinity estimate (log intensity, higher = more binding, comparable within an allelic series)

AAATTAAC
binding signal [6]: 13.5 upbm affinity estimate (log intensity, higher = more binding, comparable within an allelic series) | binding signal [8]: 11.6 upbm affinity estimate (log intensity, higher = more binding, comparable within an allelic series) | binding signal [9]: 12.2 upbm affinity estimate (log intensity, higher = more binding, comparable within an allelic series) | binding signal [10]: 12.7 upbm affinity estimate (log intensity, higher = more binding, comparable within an allelic series) | binding signal [11]: 11.4 upbm affinity estimate (log intensity, higher = more binding, comparable within an allelic series) | binding signal [12]: 8.36 upbm affinity estimate (log intensity, higher = more binding, comparable within an allelic series) | binding signal [13]: 11.9 upbm affinity estimate (log intensity, higher = more binding, comparable within an allelic series) | binding signal [14]: 11.1 upbm affinity estimate (log intensity, higher = more binding, comparable within an allelic series) | binding signal [15]: 10.5 upbm affinity estimate (log intensity, higher = more binding, comparable within an allelic series) | binding signal [16]: 12.2 upbm affinity estimate (log intensity, higher = more binding, comparable within an allelic series) | binding signal [17]: 10.9 upbm affinity estimate (log intensity, higher = more binding, comparable within an allelic series) | binding signal [18]: 10.3 upbm affinity estimate (log intensity, higher = more binding, comparable within an allelic series) | binding signal [19]: 9.64 upbm affinity estimate (log intensity, higher = more binding, comparable within an allelic series) | binding signal [20]: 10.9 upbm affinity estimate (log intensity, higher = more binding, comparable within an allelic series) | binding signal [7]: 8.57 upbm affinity estimate (log intensity, higher = more binding, comparable within an allelic series)

CTACTTAC
binding signal [6]: 9.76 upbm affinity estimate (log intensity, higher = more binding, comparable within an allelic series)
